# From PubChem BioAssay (NCI)
# The panel holds about 79,000 compounds, 15% with a hit somewhere; the sample as a whole holds those more often. Unmarked numbers belong to inactive results. The source made the active and inactive calls. No stated cut-off is given here; in the data, active means growth inhibition above about 70%; inactive means the rest.
# Columns and labels:
# [1] = NCI Yeast Anticancer Drug Screen. Data for the rad52 strain (AID 147);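 further: 0% = growth of vehicle-treated control cultures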; settings: S. cerevisiae rad52 mutant growth inhibition, hits give high values
# How it was run: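 Compounds are applied to a genetically defined yeast strain lacking normal DNA damage repair, and inhibition of growth is expressed relative to cultures given vehicle only.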
# [2] = NCI Yeast Anticancer Drug Screen. Data for the rad50EPP+ strain (AID 151);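 further: 0% = growth of vehicle-treated control cultures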; settings: S. cerevisiae rad50 mutant strain, hits give high values
# How it was run: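 Compounds were applied to the rad50EPP+ yeast strain, which bears a defined DNA repair alteration, and growth inhibition was determined relative to vehicle-treated cultures.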
# [3] = NCI Yeast Anticancer Drug Screen. Data for the mgt1 strain (AID 153); settings: S. cerevisiae mgt1 mutant growth inhibition, hits give high values
# How it was run: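 Strain: mgt1 yeast, one of a set carrying defined DNA damage repair or cell cycle control alterations. Compound-treated growth compared with vehicle.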
# [4] = NCI Yeast Anticancer Drug Screen. Data for the rad50 strain (AID 155);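 further: 0% = growth of vehicle-only cultures of the same strain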; settings: S. cerevisiae rad50 strain growth inhibition, hits give high values
# How it was run: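 Genetically altered yeast (DNA repair pathway); compound treatment; growth inhibition vs vehicle ctrl.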
# [5] = NCI Yeast Anticancer Drug Screen. Data for the mec2-1 strain (AID 157); settings: S. cerevisiae mec2-1 strain, hits give high values
# How it was run: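 Strain: mec2-1 (DNA repair/cell cycle alteration). Compound exposure, then growth measured; inhibition expressed relative to vehicle.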
# [6] = NCI Yeast Anticancer Drug Screen. Data for the rad14 strain (AID 159);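 further: 0% = growth of vehicle-treated control cultures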; settings: S. cerevisiae rad14 strain growth inhibition, hits give high values
# How it was run: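 Test compounds were applied to a repair-deficient yeast strain. Its growth was then compared with that of cultures given vehicle alone, and inhibition was expressed relative to those controls.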
# [7] = NCI Yeast Anticancer Drug Screen. Data for the sgs1 mgt1 strain (AID 161);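 further: 0% = growth of cultures given vehicle only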; settings: S. cerevisiae sgs1 mgt1 strain, hits give high values
# How it was run: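 Genetically altered yeast, compound exposure, growth inhibition relative to vehicle.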
# [8] = NCI Yeast Anticancer Drug Screen. Data for the cln2 rad14 strain (AID 165);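 further: 0% = growth equal to vehicle treated cultures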; settings: S. cerevisiae cln2 rad14 strain, hits give high values
# How it was run: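 Compounds are applied to the cln2 rad14 yeast strain, and growth is then compared with that of vehicle-treated cultures to give inhibition.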
# [9] = NCI Yeast Anticancer Drug Screen. Data for the bub3 strain (AID 167); settings: S. cerevisiae bub3 mutant strain, hits give high values
# How it was run: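 Yeast carrying a defined mutation is treated with each compound, and growth is compared with that of vehicle-exposed cells to give inhibition.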
# [10] = NCI Yeast Anticancer Drug Screen. Data for the wt2 strain (AID 169);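 further: 0% = growth of vehicle-treated yeast cultures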; settings: S. cerevisiae wt2 strain growth inhibition, hits give high values
# How it was run: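 This strain belongs to a panel of yeast strains with defined genetic alterations in DNA damage repair or cell cycle control. Compounds are applied, and growth inhibition is measured against vehicle-treated cultures.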
# [11] = NCI Yeast Anticancer Drug Screen. Data for the sgs1 strain (AID 173);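 further: 0% = growth of vehicle-only control cultures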; settings: S. cerevisiae sgs1 mutant, hits give high values
# How it was run: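 Growth of a yeast strain bearing a defined genetic alteration is measured after compound treatment. Inhibition is expressed relative to vehicle-only controls.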
# [12] = NCI Yeast Anticancer Drug Screen. Data for the mlh1 rad18 strain (AID 175); settings: S. cerevisiae mlh1 rad18 strain growth inhibition, hits give high values
# How it was run: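 Read-out is yeast growth inhibition, calculated against vehicle-only controls. The compound was applied to a strain engineered with DNA damage repair alterations.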
# [13] = NCI Yeast Anticancer Drug Screen. Data for the wt1 strain (AID 149);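 further: 0% = growth of vehicle-treated wt1 cultures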; settings: S. cerevisiae wt1 strain (SPY 50644) growth inhibition, hits give high values
# How it was run: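 wt1 yeast, compound-treated; % growth inhibition vs vehicle control.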
# [14] = NCI Yeast Anticancer Drug Screen. Data for the CLN2oe strain (AID 163);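 further: 0% = growth of vehicle-only control cultures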; settings: S. cerevisiae CLN2oe strain, hits give high values
# How it was run: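 Growth of a genetically modified yeast strain is measured after compound exposure and compared with cultures given vehicle alone.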
# [15] = NCI Yeast Anticancer Drug Screen. Data for the mlh1 strain (AID 171);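 further: 0% = growth of vehicle-treated control cultures of the same strain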; settings: S. cerevisiae mlh1 strain growth inhibition, hits give high values
# How it was run: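 Growth of the mutant yeast strain after compound exposure, expressed as inhibition relative to vehicle-only controls.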
# [16] = NCI Yeast Anticancer Drug Screen. Data for the rad18 strain (AID 177); settings: S. cerevisiae rad18 mutant growth inhibition, hits give high values
# How it was run: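 Growth of the mutant yeast strain after compound exposure, normalised to vehicle-only cultures.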
# [17] = at 5.0 µM (retest, dose inferred, filed as 0.5)
# [18] = at 50.0 µM (retest, dose inferred, filed as 5.0)
smiles,measurement,setting,value
O=C(O)c1cc2c(cc1S(=O)(=O)O)C1C(C3C2C2(Cl)C(Cl)=C(Cl)C3(Cl)C2(Cl)Cl)C2(Cl)C(Cl)=C(Cl)C1(Cl)C2(Cl)Cl (stereo unspecified),growth inhibition,[1]; at 1.2 µM,0%
same,growth inhibition,[1]; at 3.7 µM,3%
same,growth inhibition,[1]; at 11.0 µM,13%
same,growth inhibition,[1]; at 33.0 µM,78% (active)
same,growth inhibition,[1]; at 100.0 µM,95% (active)
same,growth inhibition,[2]; at 1.2 µM,3%
same,growth inhibition,[2]; at 3.7 µM,-2%
same,growth inhibition,[2]; at 11.0 µM,-52%
same,growth inhibition,[2]; at 33.0 µM,-84%
same,growth inhibition,[2]; at 100.0 µM,61%
same,growth inhibition,[3]; at 1.2 µM,2%
same,growth inhibition,[3]; at 3.7 µM,-1%
same,growth inhibition,[3]; at 11.0 µM,22%
same,growth inhibition,[3]; at 33.0 µM,92% (active)
same,growth inhibition,[3]; at 100.0 µM,96% (active)
same,growth inhibition,[4]; at 1.2 µM,2%
same,growth inhibition,[4]; at 3.7 µM,1%
same,growth inhibition,[4]; [17],17%
same,growth inhibition,[4]; at 11.0 µM,9%
same,growth inhibition,[4]; at 33.0 µM,63%
same,growth inhibition,[4]; [18],96% (active)
same,growth inhibition,[4]; at 50.0 µM,96.2% (active)
same,growth inhibition,[4]; at 100.0 µM,90% (active)
same,growth inhibition,[5]; at 1.2 µM,-3%
same,growth inhibition,[5]; at 3.7 µM,-2%
same,growth inhibition,[5]; [17],20%
same,growth inhibition,[5]; at 11.0 µM,0%
same,growth inhibition,[5]; at 33.0 µM,85% (active)
same,growth inhibition,[5]; [18],96% (active)
same,growth inhibition,[5]; at 50.0 µM,95.4% (active)
same,growth inhibition,[5]; at 100.0 µM,96% (active)
same,growth inhibition,[6]; at 1.2 µM,0%
same,growth inhibition,[6]; at 3.7 µM,3%
same,growth inhibition,[6]; at 11.0 µM,24%
same,growth inhibition,[6]; at 33.0 µM,84% (active)
same,growth inhibition,[6]; at 100.0 µM,96% (active)
same,growth inhibition,[7]; [17],37%
same,growth inhibition,[7]; [18],97% (active)
same,growth inhibition,[7]; at 50.0 µM,94.4% (active)
same,growth inhibition,[8]; [17],11%
same,growth inhibition,[8]; [18],97% (active)
same,growth inhibition,[8]; at 50.0 µM,93.7% (active)
same,growth inhibition,[9]; at 1.2 µM,-3%
same,growth inhibition,[9]; at 3.7 µM,-5%
same,growth inhibition,[9]; [17],2%
same,growth inhibition,[9]; at 11.0 µM,-11%
same,growth inhibition,[9]; at 33.0 µM,74% (active)
same,growth inhibition,[9]; [18],98% (active)
same,growth inhibition,[9]; at 50.0 µM,94.8% (active)
same,growth inhibition,[9]; at 100.0 µM,94% (active)
same,growth inhibition,[10]; at 1.2 µM,1%
same,growth inhibition,[10]; at 3.7 µM,0%
same,growth inhibition,[10]; at 11.0 µM,12%
same,growth inhibition,[10]; at 33.0 µM,90% (active)
same,growth inhibition,[10]; at 100.0 µM,96% (active)
same,growth inhibition,[11]; at 1.2 µM,-4%
same,growth inhibition,[11]; at 3.7 µM,-1%
same,growth inhibition,[11]; at 11.0 µM,21%
same,growth inhibition,[11]; at 33.0 µM,92% (active)
same,growth inhibition,[11]; at 100.0 µM,96% (active)
same,growth inhibition,[12]; [17],67%
same,growth inhibition,[12]; [18],98% (active)
same,growth inhibition,[12]; at 50.0 µM,96.3% (active)
CCCCCCCN1C(=O)c2ccccc2C1=O,growth inhibition,[13]; at 1.2 µM,0%
same,growth inhibition,[13]; at 3.7 µM,-1%
same,growth inhibition,[13]; at 11.0 µM,-1%
same,growth inhibition,[13]; at 33.0 µM,-1%
same,growth inhibition,[13]; at 100.0 µM,0%
same,growth inhibition,[3]; at 1.2 µM,-7%
same,growth inhibition,[3]; at 3.7 µM,-6%
same,growth inhibition,[3]; at 11.0 µM,-5%
same,growth inhibition,[3]; at 33.0 µM,9%
same,growth inhibition,[3]; at 100.0 µM,31%
same,growth inhibition,[4]; at 1.2 µM,-2%
same,growth inhibition,[4]; at 3.7 µM,5%
same,growth inhibition,[4]; [17],-17%
same,growth inhibition,[4]; at 11.0 µM,7%
same,growth inhibition,[4]; at 33.0 µM,26%
same,growth inhibition,[4]; [18],3%
same,growth inhibition,[4]; at 50.0 µM,83.9% (active)
same,growth inhibition,[4]; at 100.0 µM,22%
same,growth inhibition,[5]; at 1.2 µM,-5%
same,growth inhibition,[5]; at 3.7 µM,-8%
same,growth inhibition,[5]; [17],-10%
same,growth inhibition,[5]; at 11.0 µM,-27%
same,growth inhibition,[5]; at 33.0 µM,-6%
same,growth inhibition,[5]; [18],11%
same,growth inhibition,[5]; at 50.0 µM,53.2%
same,growth inhibition,[5]; at 100.0 µM,-11%
same,growth inhibition,[6]; at 1.2 µM,-1%
same,growth inhibition,[6]; at 3.7 µM,-10%
same,growth inhibition,[6]; at 11.0 µM,4%
same,growth inhibition,[6]; at 33.0 µM,13%
same,growth inhibition,[6]; at 100.0 µM,2%
same,growth inhibition,[7]; [17],-14%
same,growth inhibition,[7]; [18],19%
same,growth inhibition,[7]; at 50.0 µM,67.8%
same,growth inhibition,[14]; at 1.2 µM,-1%
same,growth inhibition,[14]; at 3.7 µM,-2%
same,growth inhibition,[14]; at 11.0 µM,-4%
same,growth inhibition,[14]; at 33.0 µM,-6%
same,growth inhibition,[14]; at 100.0 µM,-11%
same,growth inhibition,[8]; [17],-7%
same,growth inhibition,[8]; [18],-8%
same,growth inhibition,[8]; at 50.0 µM,30.6%
same,growth inhibition,[9]; at 1.2 µM,3%
same,growth inhibition,[9]; at 3.7 µM,-4%
same,growth inhibition,[9]; [17],-17%
same,growth inhibition,[9]; at 11.0 µM,28%
same,growth inhibition,[9]; at 33.0 µM,36%
same,growth inhibition,[9]; [18],34%
same,growth inhibition,[9]; at 50.0 µM,73.8% (active)
same,growth inhibition,[9]; at 100.0 µM,37%
same,growth inhibition,[10]; at 1.2 µM,-2%
same,growth inhibition,[10]; at 3.7 µM,-1%
same,growth inhibition,[10]; at 11.0 µM,0%
same,growth inhibition,[10]; at 33.0 µM,11%
same,growth inhibition,[10]; at 100.0 µM,45%
same,growth inhibition,[15]; at 1.2 µM,-12%
same,growth inhibition,[15]; at 3.7 µM,-6%
same,growth inhibition,[15]; at 11.0 µM,-19%
same,growth inhibition,[15]; at 33.0 µM,-19%
same,growth inhibition,[15]; at 100.0 µM,1%
same,growth inhibition,[12]; [17],-31%
same,growth inhibition,[12]; [18],56%
same,growth inhibition,[12]; at 50.0 µM,86.6% (active)
same,growth inhibition,[16]; at 1.2 µM,-1%
same,growth inhibition,[16]; at 3.7 µM,-5%
same,growth inhibition,[16]; at 11.0 µM,-1%
same,growth inhibition,[16]; at 33.0 µM,13%
same,growth inhibition,[16]; at 100.0 µM,28%
Cc1cccc(/C=N/NC(=S)NC2CCCCC2)n1,growth inhibition,[13]; at 1.2 µM,-7%
same,growth inhibition,[13]; at 3.7 µM,-6%
same,growth inhibition,[13]; at 11.0 µM,-4%
same,growth inhibition,[13]; at 33.0 µM,10%
same,growth inhibition,[13]; at 100.0 µM,6%
same,growth inhibition,[2]; at 1.2 µM,-8%
same,growth inhibition,[2]; at 3.7 µM,-8%
same,growth inhibition,[2]; at 11.0 µM,-13%
same,growth inhibition,[2]; at 33.0 µM,-13%
same,growth inhibition,[2]; at 100.0 µM,-12%
same,growth inhibition,[4]; at 1.2 µM,-7%
same,growth inhibition,[4]; at 3.7 µM,-9%
same,growth inhibition,[4]; [17],-32%
same,growth inhibition,[4]; at 11.0 µM,-33%
same,growth inhibition,[4]; at 33.0 µM,13%
same,growth inhibition,[4]; [18],77% (active)
same,growth inhibition,[4]; at 50.0 µM,39.5%
same,growth inhibition,[4]; at 100.0 µM,7%
same,growth inhibition,[5]; at 1.2 µM,1%
same,growth inhibition,[5]; at 3.7 µM,-6%
same,growth inhibition,[5]; [17],-23%
same,growth inhibition,[5]; at 11.0 µM,-5%
same,growth inhibition,[5]; at 33.0 µM,11%
same,growth inhibition,[5]; [18],64%
same,growth inhibition,[5]; at 50.0 µM,54.8%
same,growth inhibition,[5]; at 100.0 µM,8%
same,growth inhibition,[6]; at 1.2 µM,-7%
same,growth inhibition,[6]; at 3.7 µM,-15%
same,growth inhibition,[6]; at 11.0 µM,-11%
same,growth inhibition,[6]; at 33.0 µM,28%
